Bioassay records (PubChem)
Compounds with a hit are over-represented: about 15% of the library has one in this group of screens.
ELG1 repair inh: qHTS screen for small molecules that inhibit ELG1-dependent DNA repair in human embryonic kidney (HEK293T) cells expressing luciferase-tagged ELG1. HEK293T ELG1-luciferase reporter, luminescence, 16 h; DNA damage induced by 5-fluorouridine. Potency, µM (titrated, usually from 46.1 µM), inactives show top-dose activity change, negative = inhibition, hits mostly inhibitors. 330,000 tested, 2.3% active. AID 504467, 2011; further: nearly all actives have a fitted effect of over 55% in size
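Cells (2,000 per well) received 5-fluorouridine plus test compound or DMSO and were incubated 16 hr at 37 °C, 5% CO2. Luciferase activity was read by luminescence 30 min after ONE-Glo addition; signal suppression marked inhibition of damage-induced ELG1 function.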
RORgamma inh: qHTS for inhibitors of ROR gamma transcriptional activity | Nuclear receptor ROR-gamma (Mus musculus), P51450 | Drosophila S2 Gal4-RORgamma UAS-luciferase reporter, 20 h | Potency, µM (series often up to 53.6 µM), for inactives: top-dose activity change, negative = inhibition, hits mostly inhibitors | 310,000 tested, 5.4% active | AID 2551, 2010; further: nearly all actives have a fitted effect of over 60% in size
Target sequence (P51450 whole entry, looked up, the tested form may be a part): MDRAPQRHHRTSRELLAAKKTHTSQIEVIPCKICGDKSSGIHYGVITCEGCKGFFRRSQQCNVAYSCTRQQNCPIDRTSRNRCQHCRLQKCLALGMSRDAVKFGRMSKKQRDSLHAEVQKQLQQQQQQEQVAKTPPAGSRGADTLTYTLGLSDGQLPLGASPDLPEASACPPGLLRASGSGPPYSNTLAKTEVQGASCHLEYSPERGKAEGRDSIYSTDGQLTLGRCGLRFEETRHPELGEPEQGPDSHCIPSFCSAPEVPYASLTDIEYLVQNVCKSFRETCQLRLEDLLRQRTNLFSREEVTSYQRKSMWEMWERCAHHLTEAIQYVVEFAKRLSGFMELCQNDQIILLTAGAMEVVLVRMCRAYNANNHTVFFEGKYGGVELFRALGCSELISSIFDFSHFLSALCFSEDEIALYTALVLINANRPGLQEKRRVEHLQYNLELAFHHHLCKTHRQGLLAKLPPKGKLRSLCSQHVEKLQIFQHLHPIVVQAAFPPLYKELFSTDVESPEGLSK
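Schneider cells (Drosophila), stable Gal4 DBD–ROR gamma + UAS-luc; 1 hr cmpd preincubation; Cu2+ induction 700 uM final; 20 hr ambient; luminescence.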
Gal4-VP16 FLuc: VP16 counterscreen qHTS for inhibitors of ROR gamma transcriptional activity. Potency, µM (highest dose often 53.6 µM), for the others: top-dose activity, negative = inhibition, most hits filed as inhibitors. Drosophila S2 Gal4-VP16 UAS-luciferase, luminescence, 20 h. 310,000 tested, 3.5% active;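 further: Gal4-VP16 expression switched on by copper sulfate through the metallothionein promoter; nearly all actives have a fitted effect of over 50% in size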
TDP1 cell noCPT: qHTS for Inhibitors of human tyrosyl-DNA phosphodiesterase 1 (TDP1): qHTS in cells in absence of CPT. DT40 Tdp1-/- hTDP1 cells, no CPT, ATP luminescence, 48 h. Potency, µM (top dose mostly 46.2 µM), for the others: at the top dose activity change, negative = growth inhibition, actives largely listed as inhibitors. 420,000 tested, 15% active; further: nearly all actives have a fitted effect of over 55% in size
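Cells were dispensed at 400 per well, compounds added by pin tool, plates incubated ≥48 hr at 37 °C, then CellTiter-Glo added for 30 min at room temperature before luminescence reading. Line: DT40 Tdp1-/- complemented with hTDP1; camptothecin omitted.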
ALOX12 inh: Primary qHTS assay for inhibitors of human arachidonate 12S-lipoxygenase (ALOX12): Round 2; Polyunsaturated fatty acid lipoxygenase ALOX12 (Homo sapiens), P18054; purified 12hLO, xylenol orange hydroperoxide absorbance; Potency, µM (highest dose often 108 µM), for inactives: at the top dose activity change, negative = inhibition, actives largely listed as inhibitors; 580,000 tested, 1.1% active
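Purified human 12hLO at 150 nM in 25 mM Hepes, 0.01% Triton X-100, pH 7.0, preincubated 15 min at room temperature with compound. Reaction started with 40 uM arachidonic acid, 30 min at room temperature. Hydroperoxide measured by Fe-xylenol orange, 573/405 nm absorbance ratio.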
DT40 TDP1 CPT: qHTS for Inhibitors of human tyrosyl-DNA phosphodiesterase 1 (TDP1): qHTS in cells in presence of CPT. chicken DT40 Tdp1-/-;hTDP1 cells + 20 nM CPT, ATP luminescence, 48 h. Potency, µM (series often up to 46.2 µM), without a hit: top-dose activity change, negative = growth inhibition, actives largely listed as inhibitors. 420,000 tested, 12% active. AID 686979, 2013; further: nearly all actives have a fitted effect of over 55% in size
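Chicken DT40 Tdp1-/- cells stably complemented with human TDP1 were seeded at 400 cells/well in medium containing 20 nM camptothecin, exposed to pin-transferred compounds, and grown at 37 °C for at least 48 hr. Viability was read as ATP luminescence.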
An asterisk follows results filed as active; ? = inconclusive; nt = no result given; [ ] = remark or other dose. The call rests on the fitted dose curve; in most records, active means well fitted curve in the direction sought with a large enough effect; inconclusive means small, poorly fitted or top-dose-only effect, or another doubt; inactive means no such curve, though single readings can be large; an effect the other way counts as inactive or inconclusive. On the % scale 0 is the no-effect control and ±100 the full control effect; potency means the concentration at half of the fitted maximal effect.

SMILES | ELG1 repair inh | RORgamma inh | Gal4-VP16 FLuc | TDP1 cell noCPT | ALOX12 inh | DT40 TDP1 CPT
Cc1noc(C)c1S(=O)(=O)N1CCCC(CCc2ccc(F)c(F)c2)C1 (configuration not stated) | nt | nt | nt | nt | 4% | nt
Fc1ccc(-c2cn(-c3ccccc3)c3[n+]2CCS3)cc1 | 21µM* | -2% | -3% | 23µM* | 40% | ?
N#C/C(=C\c1cccc([N+](=O)[O-])c1)C(=O)NCc1cccnc1 | 21µM* | ? | ? | 21µM* | ? | 21µM*
CCN(CC)S(=O)(=O)c1cc(C)c(C)c(NS(=O)(=O)/C=C/c2ccccc2)c1 | nt | nt | nt | nt | -14% | nt
COc1ccccc1C1=CC(=O)C[C@H](c2ccc(Cl)cc2)C1 | ? | nt | nt | ? | -8% | 15µM*
Cc1cc(/C=N/NC(=O)C(O)(c2ccccc2)c2ccccc2)c(C)n1-c1ccc(C(=O)O)cc1 | 1% | 11µM* | ? | -11% | ? | -8%
CCOc1ccccc1NC(=O)COC(=O)c1cc2c(C)nn(-c3ccc(F)cc3)c2s1 | nt | nt | nt | nt | 61% | nt
Cc1ccc(Nc2nc(-c3c[nH]c(C(=O)N4CCCC4)c3)cs2)cc1F | nt | nt | nt | nt | -82% | nt
C=CC[C@@H](CC(=O)N(CCO)Cc1ccccc1)C(=O)NCCOC(=O)[C@H](CC=C)CC(=O)OC(C)(C)C | 0% | nt | nt | ? | 0% | ?
COCCNc1nc(NCc2ccc(C)cc2C)c2sccc2n1 | nt | nt | nt | 15µM* | ? | 15µM*
COc1cc(C(=O)NCC(c2ccccc2)N(C)C)ccc1OCc1c(C)noc1C (configuration not stated) | 15% | nt | nt | ? | 316% | 16µM*
O=C(CCNc1c(-c2ccc(F)cc2)nc2cnccn12)N1CCCCC1 | nt | nt | nt | nt | 13% | nt
COc1cc(OC)c2c(=O)cc(-c3ccccc3)oc2c1 | ? | -18% | -8% | ? | ? | 21µM*
CC(C)N(C(=S)NC1CCCCC1)c1ccccc1 | 23% | 11µM* | ? | nt | nt | nt
CCCn1c(NC)nc2c1c(=O)n(C)c(=O)n2C | nt | nt | nt | nt | -29% | nt
O=C(Nc1ccccc1F)Nc1ccccc1F | ? | 35% | 36% | -21% | -3% | ?
Cc1ccc(C(=O)N2CCCC(c3nc4ccccc4[nH]3)C2)c(C)c1 (configuration not stated) | nt | nt | nt | nt | -10% | nt
COc1ccccc1N1C(=O)c2ccccc2NC1c1cn(C)c(=O)n(C)c1=O (configuration not stated) | nt | nt | nt | nt | -1% | nt
O=C(Cc1ccccc1)Nc1ccc(O)c(-c2nc3ccccc3o2)c1 | nt | nt | nt | nt | -3% | nt
CC(C)(C)c1ccc(C2(C)NC(=O)N(Cc3ncc(-c4ccccc4)o3)C2=O)cc1 (configuration not stated) | nt | nt | nt | nt | -27% | nt
COCCSc1ccccc1C(=O)Nc1cccnc1 | 8% | 11% | 4% | 9% | 22µM* | -14%
COc1ccc2cc(CCNC(=O)c3ccc4c(c3)OCO4)c(=O)[nH]c2c1 | ? | ? | 1% | ? | -11% | ?
COc1ccc(-c2nc(CCNC(=O)c3cccs3)cs2)cc1OC | nt | nt | nt | 21µM* | -8% | ?
CCC(c1nnnn1-c1ccc2c(c1)OCCO2)N1CCN(c2ncccc2C(F)(F)F)CC1 (configuration not stated) | nt | nt | nt | 18µM* | 1% | ?
COc1ccc(C(CNC(=O)COc2ccc(Cl)cc2C)N2CCCCC2)cc1 (configuration not stated) | -2% | -18% | ? | -23% | -14% | ?
SMILES | ELG1 repair inh | RORgamma inh | Gal4-VP16 FLuc | TDP1 cell noCPT | ALOX12 inh | DT40 TDP1 CPT
COc1ccccc1CNc1nc2ccccc2nc1NS(=O)(=O)c1cc(C)ccc1C | nt | nt | nt | nt | -1% | nt
CCCCN(Cc1ccccc1)c1ccc(NS(=O)(=O)c2ccc(C(C)=O)cc2)cc1C(=O)O | nt | nt | nt | nt | 4.5µM* | nt
CCc1nnc2c3ccccc3nc(Nc3ccc(F)c(Cl)c3)n12 | nt | nt | nt | 18µM* | -15% | 18µM*
CC(=O)c1ccc(N2CCN(C(=O)CNC(=O)NCc3ccc(F)cc3)CC2)cc1 | nt | nt | nt | nt | -1% | nt
Cc1cc(N/N=C/c2ccc(N(C)C)cc2)nc(NCc2ccccc2)n1 | ? | -28% | -3% | 5.8µM* | -8% | 7.3µM*
O=C(NNc1ccccc1Br)C(O)(c1cccc(C(F)(F)F)c1)c1cccc(C(F)(F)F)c1 | ? | 23% | ? | 15µM* | -32% | 29µM*
CC1=C(C(=O)Nc2cccc(F)c2)C2(CCCCC2)OC1=O | nt | nt | nt | ? | -30% | ?
CCN(CC)S(=O)(=O)c1cc(NC(=O)c2cc([N+](=O)[O-])ccc2N2CCOCC2)ccc1C | ? | -12% | -1% | 16µM* | 0% | ?
COc1cc(NC(=O)Cn2nc(C(F)(F)F)c3c2CCCC3)c(OC)cc1Cl | nt | nt | nt | 16µM* | ? | 21µM*
COc1ccc(CCNC2=C(Cl)C(=O)N(CCc3ccccc3)C2=O)cc1OC | ? | ? | 0% | 21µM* | -7% | ?
C=C1C(=O)O[C@@H]2C3OC3(C)CC/C=C(\C)CC[C@@H]12 (some centres not stated) | nt | ? | 28µM* | 11µM* | nt | 11µM*
CCN1CCN(C2=C(NS(=O)(=O)c3ccc(Br)cc3)C(=O)c3ccccc3C2=O)CC1 | -3% | ? | ? | 23µM* | ? | 21µM*
Cc1ccc2c(Cl)cc(Cl)c(OCC(=O)Nc3cccc(S(=O)(=O)N(C)C)c3)c2n1 | -15% | 5µM* | 10µM* | 21µM* | -19% | ?
O=C(NC1CCCC1)c1cc2c(Cl)nc3ccccc3c2s1 | nt | nt | nt | nt | -7% | nt
Cc1cccc(N2CCN(C(=O)CS(=O)(=O)c3cccc4nsnc34)CC2)c1C | nt | nt | nt | ? | -7% | 16µM*
Cc1ccc(NC(=O)CN2C(=O)N/C(=C\c3cccn3-c3cccc(C(=O)O)c3)C2=O)cc1 | 9% | 14% | 6% | -28% | nt | 3%
O=C(c1ccc2c(c1)OCO2)N1CC2(Cc3ccccc3NC2=O)C1 | nt | nt | nt | nt | -4%[6.33 µM] | nt
